S1P3 antag: blocks the human S1P3 receptor; 170,000 compounds, 0.27% hits; Q99500; CHO S1P3 NFAT-BLA reporter, FRET fluorescence, antagonist mode; AID 485; inhibition, % at 4.98 µM;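 active means inhibition above the plate cutoff, the mean inhibition of test wells on that plate plus 3 SD, cut at about 28% in these data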;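 further: cells challenged with S1P at its EC80 of 0.8 µM; blue over green emission ratio from cleaved BLA substrate after 4 h stimulation; 0% = S1P-stimulated wells and 100% = unstimulated DMSO-only wells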
Target sequence (Q99500 whole entry, looked up): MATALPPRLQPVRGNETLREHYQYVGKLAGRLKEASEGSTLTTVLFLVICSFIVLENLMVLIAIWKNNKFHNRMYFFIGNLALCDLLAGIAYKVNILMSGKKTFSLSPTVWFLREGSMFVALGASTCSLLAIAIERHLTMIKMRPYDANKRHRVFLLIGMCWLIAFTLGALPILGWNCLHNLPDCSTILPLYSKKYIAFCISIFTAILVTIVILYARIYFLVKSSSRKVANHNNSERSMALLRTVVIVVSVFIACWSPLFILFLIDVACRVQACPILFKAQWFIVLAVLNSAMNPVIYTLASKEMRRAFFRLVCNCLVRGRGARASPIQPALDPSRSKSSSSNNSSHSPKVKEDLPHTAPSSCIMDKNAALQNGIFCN
HSF-1 act: increases HSF-1 driven luciferase reporter signal; NIH3T3-HGL HSF-1 luciferase reporter, MG132, 8 h; 100% = twice DMSO control signal; 300,000 compounds, 1.7% hits; AID 504408; activation, % at 9 µM;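 active means mean replicate activation of at least 50% with a set share of replicates each reaching 50%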;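 further: 0% = median of the neutral control wells and 100% = twice that signal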
S1P4 ag: activates the human S1P4 receptor; 220,000 compounds, 0.35% hits; activation, % at 4.98 µM; S1P4-expressing cell line, agonist reporter assay; AID 1509; in the data active means activation above about 11%;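 further: 0% = DMSO vehicle and 100% = reference agonist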
S1P4 antagonist: antagonists of human S1P4 receptor; O95977; S1P4-expressing cells, antagonist mode, reporter read-out; inhibition, % at 4.98 µM; 220,000 compounds, 0.26% hits; in the data active means inhibition above about 29%;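 further: 0% = wells stimulated with agonist and 100% = vehicle wells without agonist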
Hsp70 act: transcriptional activators of Hsp70; HeLa Hsp70 promoter luciferase reporter, luminescence; scaled: vehicle 0, proteasome-inhibitor control 100%; activation, % at 10 µM; 200,000 compounds, 0.04% hits;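 active means activation above the mean across all tested compounds plus 3 SD, cutoff set per campaign, cut at about 5.5% in these data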;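 further: 100% = MG132 at 30 µM as the positive control and 0% = DMSO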
HSF1 inh: HSF1 inhibition; NIH3T3-HGL HSE-luciferase, MG132-induced, luminescence 8 h; stronger effect = lower value; activity change, negative = inhibition, % at 7.5 µM (by protocol); 300,000 compounds, 0.77% hits; AID 2098;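 active means more than half of replicate wells show activity change below -50%, luminescence cut by over half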;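 further: luciferase reports HSF-1 transcriptional activity via heat shock element; 0% = median of DMSO wells and -100% = zero luminescence signal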
* hit, by the source's call; ? = inconclusive; . = no result shown. Sampled rows, rich in hits. Any-hit rate of the full collection: about 2.9%.

SMILES	S1P3 antag	HSF-1 act	S1P4 ag	S1P4 antagonist	Hsp70 act	HSF1 inh
COc1ccc2ccccc2c1C1NC(=O)c2ccccc2N1 (stereo not given)	.	8.5	.	.	.	8.5
Cc1cccc(N(C(=O)c2ccco2)C(C(=O)NC2CCCC2)c2cccnc2)c1C (stereo not given)	.	-84.3	.	.	.	-78.9*
COCC1COS(=O)(=O)NC1(C)C (stereo not given)	.	-13.8	.	.	.	-6.7
O=C(CN1C(=O)S/C(=C\C=C\c2ccccc2)C1=O)Nc1cccc(O)c1	-15.6	153.8*	2.3	-4.5	-0.1	105.5
NS(=O)(=O)c1ccc(N/C=C\C(=O)c2ccc3ccccc3c2)cc1	-17.0	12.8	-0.5	-11.2	-0.3	0.2
CCOc1ccc(/C=N/N(C)c2ccccc2)cc1OC	.	73.1*	-0.3	0.2	0.2	51.1
COc1ccc(C)cc1NC(=O)C/C(C)=N/NC(=O)Cc1cccc2ccccc12	.	108.9*	.	.	.	68.2
COc1ccc(-c2coc3cc(OC)cc(O)c3c2=O)cc1	.	55.7*	-2.6	-4.1	0.1	21.3
CC(=O)c1cccc(NC(=S)NCCCCc2ccccc2)c1	8.7	-9.0	-0.8	-14.5	-0.3	-0.7
C=CCNCCOCCSc1ccc(Cl)cc1	-2.2	51.7*	0.8	-13.8	-0.1	20.8
CCN(CC)c1nc(C)nc2c1cnn2CCc1ccccc1	.	56.7*	-0.6	5.0	0.2	37.2
c1ccc(N=Nc2ccc3cccccc2-3)cc1	.	75.4*	.	.	.	48.2
CCOc1ccc(/C=N/NC(=O)C(=O)N2CCCCCC2)c2ccccc12	.	-1.8	.	.	.	-4.4
Cc1ccc(NC(=O)c2cccc(NC(=O)CC3SC(N4CCCCC4)=NC3=O)c2)nc1 (stereo not given)	.	11.7	.	.	.	9.1
O=C(CNC(=S)N(CCCN1CCOCC1)Cc1cccs1)NCc1ccccc1Cl	.	-77.3	.	.	.	-70.5*
COC1C=CC=C(C)C(=O)NC2=CC(=O)C(N)=C(CC(C)CC(OC)C(O)C(C)C=C(C)C1OC(N)=O)C2=O (stereo not given)	.	69.4*	.	.	.	69.4*
COc1ccc(-c2nc(-c3ccc(O)cc3O)cs2)cc1OC	10.7	67.8*	1.4	-4.6	-0.1	45.3
Cc1ccc(NC(=O)/C=C/C(=O)O)c([N+](=O)[O-])c1	-15.3	23.9	4.0	-14.6	0.1	12.6
CCOC(=O)c1c(NC(=O)COC(=O)c2nccnc2N)sc(C(=O)N(C)C)c1C	.	-62.5	.	.	.	-50.5*
Cc1cccc2nc(CSc3nc4ccccc4o3)cn12	-3.6	43.9	-0.1	5.6	-0.1	11.2
CC1(C)Cc2c(sc3[nH]c(=S)n(Cc4ccco4)c(=O)c23)CO1	.	40.3	-1.0	13.4	-0.3	22.8
COC(=O)Nc1ccc(S(=O)(=O)N2CCC(C(=O)N3CCCC(C)C3)CC2)cc1 (stereo not given)	-6.1	69.3*	0.1	-7.9	-0.2	38.7
Cc1onc(-c2ccccc2)c1C(=O)N/N=C/c1cccc(O)c1	-7.2	66.5*	1.4	-5.0	-0.5	29.6
CSc1ccccc1NC(=S)Nc1ccc(S(N)(=O)=O)cc1	-0.7	54.3*	-0.9	4.6	-0.5	12.7
COc1ccc(Nc2nc(OC)nc(OC)n2)cc1	.	8.8	.	.	.	1.8
SMILES	S1P3 antag	HSF-1 act	S1P4 ag	S1P4 antagonist	Hsp70 act	HSF1 inh
Cc1ccc(-n2ncc3c(SCC(N)=O)ncnc32)cc1C	.	67.4*	.	.	.	27.3
Cc1ccc(-n2nc(C)c3c2OC(N)=C(C#N)C3c2ccncc2)cc1 (stereo not given)	8.1	62.1*	0.1	-17.5	0.0	17.3
O=C(Nc1cccc(CNCCc2c[nH]c3ccccc23)c1)c1ccccc1Cl	.	12.1	.	.	.	0.8
Fc1ccc(CNC(=S)NCc2cccc(Cl)c2)cc1	.	10.4	.	.	.	-2.8
CCOC(=O)c1c(O)cc(C)[nH]c1=O	-15.9	7.7	-0.1	9.6	.	-4.4
O=C(Nc1ccc(N2CCCCCC2)cc1)c1ccccc1Cl	-10.4	60.3*	3.7	-9.8	0.7	29.0
Cc1noc(C)c1COc1cccc(C(=O)NC(C)(C)C)c1	-4.2	17.9	-0.1	-10.5	0.9	-1.4
CCCN(C(=O)CSCc1ccc(Cl)cc1)c1c(N)n(Cc2ccccc2)c(=O)[nH]c1=O	.	11.8	.	.	.	4.3
CC(C)(C)C(=O)/C(=C\c1ccc([N+](=O)[O-])cc1)n1cncn1	.	-27.2	-0.2	54.8*	2.1	?
COc1ccc(Nc2ccnc(Nc3ccc(OC)cc3)n2)cc1	3.2	30.9	0.7	-0.4	-0.3	19.4
CCOC(=O)c1c(NC(=O)CSc2nnc(CNc3ccc(Cl)cc3)o2)sc(C)c1C	.	67.1*	1.7	-12.3	0.0	38.4
CCC(CC)c1nnc(NC(=O)C2CSC3(C)CCC(=O)N23)s1 (stereo not given)	.	10.6	.	.	.	-0.9
Cn1nc([N+](=O)[O-])c(C(C#N)c2nc3ccccc3n2C)c(Cl)c1=O (stereo not given)	3.7	61.0*	0.7	-11.9	-0.2	39.7
COc1ccccc1NC(=O)CN(C)S(=O)(=O)c1ccc2c(c1)CCC(=O)N2	.	1.2	-0.7	-2.5	-0.2	-7.5
COc1cc(NC(=O)c2ccno2)cc(C(=O)Nc2cccc(C(F)(F)F)c2)c1	.	-8.3	.	.	.	-0.7
O=C(Nc1ccc(Br)cc1Br)c1cccc2c1C(=O)N(C1CCCCC1)C2	.	-3.7	.	.	.	-6.2
Cc1nnc(N/N=C\c2ccc(-c3ccccc3[N+](=O)[O-])o2)n1N	-16.1	79.7*	-0.7	-7.4	-0.1	35.7
CC(C)OCC(O)CCc1n[nH]c(=S)n1-c1ccccc1 (stereo not given)	-7.2	8.5	-0.2	9.7	-0.4	-4.6
CC(=O)Nc1ccc(C(=O)OCc2ccc(Cl)c(Cl)c2)cc1	-11.0	56.9*	0.6	-8.9	-0.4	22.4
C=CCn1c(SCc2c(C)noc2C)nc2sc(C)c(C)c2c1=O	.	118.7*	-2.2	11.6	-0.4	60.7
COc1cc(/C=N/NC(=O)c2ccc([N+](=O)[O-])cc2Cl)cc(Br)c1O	8.2	45.9	0.8	3.0	-0.5	5.0
Cc1ccc2c(COC(=O)c3n[nH]c4ccccc34)cc(=O)oc2c1	.	75.7*	0.0	-15.2	0.1	45.6
Cc1noc(C)c1COC(=O)c1ccccc1NC(=O)Cc1ccccc1	-1.8	23.3	0.1	16.1	0.6	17.3
COCCC(=O)N1CCC(Oc2ccc(C(=O)N(C)C3CCCCC3)cc2)CC1	.	16.5	.	.	.	5.5
CN1CCN(CC#Cc2ccccc2)CC1CCO (stereo not given)	.	1.4	.	.	.	3.2

Screens deposited in PubChem by several laboratories.
